# Screening results: PubChem, National Center for Advancing Translational Sciences (NCATS)
# JMJD2A Tudor = blocks the human JMJD2A Tudor domain. O75164. AlphaScreen JMJD2A-Tudor / H3K4me3 peptide binding. Potency, µM (series often up to 114 µM), without a hit: top-dose activity change, negative = inhibition, usual class: inhibitors. 4.4% of 390,000 active. AID 504339; further: potency means the concentration at half of the fitted maximal effect; on the % scale 0 is the no-effect control and ±100 the full control effect; nearly all actives have a fitted effect of over 50% in size
# Target sequence (O75164 whole entry, looked up, the tested form may be a part): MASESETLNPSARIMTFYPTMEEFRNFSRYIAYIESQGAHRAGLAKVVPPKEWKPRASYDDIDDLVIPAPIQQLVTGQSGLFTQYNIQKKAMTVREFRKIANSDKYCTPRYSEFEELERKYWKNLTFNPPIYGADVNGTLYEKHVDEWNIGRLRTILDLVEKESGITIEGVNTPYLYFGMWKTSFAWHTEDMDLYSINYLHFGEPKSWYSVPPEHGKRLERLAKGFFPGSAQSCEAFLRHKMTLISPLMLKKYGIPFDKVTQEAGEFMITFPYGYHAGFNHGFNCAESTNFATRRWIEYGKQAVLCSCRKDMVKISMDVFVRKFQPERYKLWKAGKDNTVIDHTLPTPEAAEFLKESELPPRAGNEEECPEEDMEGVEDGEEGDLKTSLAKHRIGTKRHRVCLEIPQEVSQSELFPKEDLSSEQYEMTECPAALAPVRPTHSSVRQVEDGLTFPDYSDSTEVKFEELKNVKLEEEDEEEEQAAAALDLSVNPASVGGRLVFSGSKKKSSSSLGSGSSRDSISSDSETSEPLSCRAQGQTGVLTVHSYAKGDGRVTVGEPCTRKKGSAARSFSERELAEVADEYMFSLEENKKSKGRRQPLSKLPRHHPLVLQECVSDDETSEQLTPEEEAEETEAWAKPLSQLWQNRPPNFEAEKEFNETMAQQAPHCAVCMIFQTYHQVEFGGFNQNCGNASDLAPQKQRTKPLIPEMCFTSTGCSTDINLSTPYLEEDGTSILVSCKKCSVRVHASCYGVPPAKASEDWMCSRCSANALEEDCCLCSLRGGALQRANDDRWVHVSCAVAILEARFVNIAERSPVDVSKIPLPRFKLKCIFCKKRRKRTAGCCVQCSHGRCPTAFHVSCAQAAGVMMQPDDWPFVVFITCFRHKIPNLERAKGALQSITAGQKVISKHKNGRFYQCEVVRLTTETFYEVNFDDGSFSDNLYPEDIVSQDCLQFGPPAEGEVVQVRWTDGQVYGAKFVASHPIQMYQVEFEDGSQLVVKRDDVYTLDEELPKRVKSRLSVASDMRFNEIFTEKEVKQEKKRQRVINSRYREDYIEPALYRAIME
# PI5P4K alpha inh = blocks human PI5P4K alpha kinase activity; max response, %; P48426; 1.2% of 330,000 active; PI5P4Kalpha enzyme, ADP-Glo luminescence, 60 min; hits give low values; active means max response of -50% or lower; inconclusive means between -30% and -50%; inactive means -30% or higher; further: value at the top dose of about 77 µM; on the % scale 0 is the no-effect control and ±100 the full control effect
#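 ADP-Glo luminescence end-point after a 60 min room-temperature kinase reaction. PI5P4Kalpha and substrate in HEPES pH 7.4 buffer with EGTA, 0.1% CHAPS and 5% DMSO; ATP at 5 microM final.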
# BAZ2B inh = inhibitors of human BAZ2B bromodomain; Q9UIF8; AlphaScreen BAZ2B-H3K14Ac peptide displacement; Potency, µM (top dose mostly 114 µM), for inactives: top-dose activity change, negative = inhibition, hits mostly inhibitors; 4.4% of 360,000 active; AID 504333; further: potency means the concentration at half of the fitted maximal effect; on the % scale 0 is the no-effect control and ±100 the full control effect; nearly all actives have a fitted effect of over 60% in size
#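 BAZ2B 50 nM plus b-H3(5-23)K14Ac 50 nM, PBS pH 7.4/0.01% Tween-20, 30 min RT; compound added (max 110 uM), 30 min RT; streptavidin donor/Ni-chelate acceptor beads 10 ug/mL final, 20 min dark; AlphaScreen read.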
# L3MBTL1 inh = L3MBTL1 (human) inhibition; Potency, µM (doses to about 57.1 µM), inactives show at the highest dose activity, negative = inhibition, hits mostly inhibitors; AlphaScreen L3MBTL1–H3K9me1 peptide binding; Q9Y468; 0.66% of 230,000 active; further: potency means the concentration at half of the fitted maximal effect; on the % scale 0 is the no-effect control and ±100 the full control effect; nearly all actives have a fitted effect of over 60% in size
#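 AlphaScreen proximity signal between nickel-chelate acceptor and streptavidin donor beads (final 10 ug/mL) reports binding of 50 nM L3MBTL1 to 75 nM biotin-H3 K9me1 peptide; complex incubated with compounds 30 min at room temperature; cefsulodin titration as control.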
# G9a inh = G9a (human) methyltransferase inhibition; G9a H3K9 monomethylation, AlphaScreen, 2 h; Potency, µM (doses to about 102 µM), for inactives: top-dose activity, negative = inhibition, most hits filed as inhibitors; 8.8% of 350,000 active; further: potency means the concentration at half of the fitted maximal effect; on the % scale 0 is the no-effect control and ±100 the full control effect; nearly all actives have a fitted effect of over 75% in size
#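 Methyltransferase reactions run at room temperature for 2 h (20 nM enzyme, 500 nM biotin-H3K9 peptide, 20 uM SAM) after a 15 min compound preincubation; product detected by AlphaScreen beads and anti-H3K9me1 antibody.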
# HP1b chromo inh = inhibitors of HP1-beta chromodomain binding to methylated histone tails | AlphaScreen HP1-beta / biotin-H3K9me3 peptide binding | Potency, µM (top dose mostly 114 µM), for the others: at the highest dose activity change, negative = inhibition, usual class: inhibitors | 0.56% of 390,000 active; further: potency means the concentration at half of the fitted maximal effect; nearly all actives have a fitted effect of over 70% in size
#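 HP1-beta protein (50 nM final) preincubated 30 min at room temperature with biotinylated H3(1-18)K9me3 peptide (50 nM) in PBS pH 7.4, 0.01% Tween-20, then compound added for 30 min. AlphaScreen streptavidin donor/nickel chelate acceptor beads (10 ug/mL final), 30 min dark, luminescence read.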
# Active calls of the source: *; u = inconclusive; x = no result given; ! = a repeat was not active; [ ] = remark or other dose. This is a sample that favours compounds with a hit; in the whole collection about 11% have one here. Unless noted, the call rests on the fitted dose curve; in most records, active means well fitted inhibition curve with a large enough effect; inconclusive means small, poorly fitted or top-dose-only effect; inactive means no such curve, though single readings can be large or run the other way.
SMILES,JMJD2A Tudor,PI5P4K alpha inh,BAZ2B inh,L3MBTL1 inh,G9a inh,HP1b chromo inh
O=C(O)c1cc(N2CCCCC2)ccn1,1.6µM*,3,x,x,x,29%
O=CC(O)C1OC(=O)C(O)C1O (stereo unspecified),22µM*,u,x,x,x,u
Cc1c(Cl)cccc1NC(=O)CSc1cc(-c2ccccc2)ncn1,-10%,x,-5%,x,3%[59 µM],34%
Clc1ccc(-c2cc3ncc4c(n3n2)-c2ccccc2OC4)cc1,0%,x,-4%,x,-35%[59 µM],39%
COc1ccc(S(=O)(=O)N2CCN(C3CCCC(C)C3)CC2)cc1 (stereo unspecified),1.3µM*,3,18µM*,x,7.1µM*,45µM*
COc1ccccc1N1CCN(Cc2cc3c(cc2[N+](=O)[O-])OCO3)CC1,u,-4,u,-2%,u,-13%
O=C(O)c1ccc2c(c1)C(=O)N(c1ncccn1)C2=O,-10%,-2,-1%,0%,u,19%
Cc1cc(S(=O)(=O)NCC(C)C)ccc1OCC(=O)NCc1ccccn1,22µM*,-1,u,x,u,17%
NS(=O)(=O)c1ccc(NC(=O)c2c(F)cccc2Cl)cc1,-3%,4,-3%,4%,6%,36%
O=C(NCCCn1ccnc1)/C(=C/c1ccccc1)NC(=O)c1ccccc1,45µM*,-9,u,0%,-14%[12.7 µM],6%
O=C1Nc2ccccc2Nc2ncccc21,-5%,-11,-30%,-1%,u,44%
COc1ccccc1NS(=O)(=O)c1ccc(N/N=C/C=C/c2ccccc2[N+](=O)[O-])c([N+](=O)[O-])c1,u,1,u,-7%,-51%,-15%
Cc1ccc(OCCCCn2nnc3sc4c(c3c2=O)CCC(C)C4)cc1 (stereo unspecified),-21%,x,u,x,u,70%
CS(=O)(=O)N1CCC2(CC1)CN(c1ccccn1)C2,x,x,x,x,-14%[12.7 µM],x
COc1cccc(C2CC(=O)Nc3c2c(=O)nc2c(C)cccn32)c1OC (stereo unspecified),-26%,x,-1%,x,-4%[59 µM],45%
C=C1OC(CO)(n2cnc3c(N)ncnc32)C(O)C1O (stereo unspecified),-10%[57.1 µM],x,x,x,26%[59 µM],20%[57 µM]
Cc1cn2c(=O)cc(COC(=O)c3ccc(NC(=O)c4ccc(C(C)(C)C)cc4)cc3)nc2s1,-15%,x,-8%,x,12%[59 µM],21%
CCn1c(N2CCN(S(=O)(=O)c3ccc(OC)cc3)CC2)nc2ccccc21,-17%,0,1%,-4%,15%,23%
COc1cc(C(=S)N2CCCC2)ccc1OCc1ccc(C)cc1,-28%,-2,-36%,-12%,32µM*,-5%
Cc1ccc(C2=NNC3(CCOC(C)(C)C3)S2)cc1 (stereo unspecified),u,u,-36%,-4%,28µM*,-30%
Cc1sc2ncnc(N3CCCC(C)C3)c2c1C (stereo unspecified),19%,-4,-9%,4%,56µM*,55%
Cc1cccc(N2CCN(C(=O)CS(=O)(=O)c3cccc4nsnc34)CC2)c1C,-29%,x,-32%,x,3%[59 µM],19%[57 µM]
O=C(CCCN1C(=O)c2cccc3cccc(c23)C1=O)N1CCN(c2ccc(F)cc2)CC1,-23%[57.1 µM],4,-37%,-5%,u,2%
CCCCN(CCCNC(=O)c1cc(Nc2ccc(OC)c(OC)c2)nc2ccccc12)c1ccccc1,u,x,x,x,-7%[59 µM],-22%
Cc1ccc(N(CC(=O)NCCSc2ccccn2)S(C)(=O)=O)cc1,-8%,2,-2%,-3%,28µM*,33%
SMILES,JMJD2A Tudor,PI5P4K alpha inh,BAZ2B inh,L3MBTL1 inh,G9a inh,HP1b chromo inh
Cc1ccc(Sc2ccc(/C=C3/C(=O)NN(c4ccccc4)C3=O)o2)cc1,u,u,u,x,-24%[59 µM],6%
Cc1ccc(/C=N/n2c(-c3ccc(Cl)cc3)n[nH]c2=S)o1,u,6,-11%,-3%,x,35%
CCc1ccc(S(=O)(=O)Nc2ccc(O)c3ccccc23)cc1,u,u,u,x,15%[2.33 µM],u
CC(C)(C)NC(=S)NC(=O)C12CC3CCC(CC(C3)C1)C2,89µM*,0,-38%,10%,-9%[59 µM],-15%
CCOc1cc(N2CCOCC2)c(OCC)cc1NC(=O)C(C)C,-7%,3,-10%,x,58%[59 µM],2%
COC(=O)c1c(-c2ccc(S(C)(=O)=O)cc2)sc2ccc(OC)cc12,45µM*,-2,x,2%,x,11%
COc1ccc2[nH]c(-c3ccc(C)cc3)cc(=O)c2c1,-15%,-16,7%,12%,79µM*,39%
C#CCN1C(C)=C(C(=O)OC)C(c2cccc([N+](=O)[O-])c2)C(C(=O)OCC)=C1C (stereo unspecified),-32%,5,-29%,-7%,11µM*!,7%
Cc1ccc(N=C2C(=S)N(c3ccc(C)cc3)C(=N)N2/N=C/c2ccc(Cl)cc2)cc1,u,-14,u,-23%,u,3.5µM*
Cc1ccc(NC(=O)CN2C(=O)N/C(=C/c3ccc(C)o3)C2=O)cc1,-29%,-28,8%[57.1 µM],-3%,35µM*,13%
CCOc1ccc(S(=O)(=O)NCCc2csc(-c3ccc(Cl)cc3)n2)cc1,-5%,x,5%,x,-25%[59 µM],12%[57 µM]
CCOc1cc(OCC)cc(C(=O)NC(=S)Nc2cccc(C(F)(F)F)c2)c1,-10%,12,-1%[57.1 µM],3%,-3%[59 µM],11%
COc1cc2nc(Nc3ccc(F)cc3)nc(N)c2cc1OC,-19%,-2,-24%,x,79µM*,28%
Cc1nn(CCCC(=O)Nc2ccccc2C(F)(F)F)c(=O)c2c1sc1ccccc12,0%,x,0%,x,u,63%
CC1=C(C)C(=O)C(C(CCCCCC(=O)O)c2ccccc2)=C(C)C1=O (stereo unspecified),x,x,x,x,-23%[12.7 µM],x
CC1=NN(C(N)=S)C(=O)C1N=Nc1ccc(Cl)cc1Cl (stereo unspecified),50µM*,-5,u,24%,x,-22%
CC(=O)c1cccc(NC(=O)c2cc(-c3ccncc3)nc3ccccc23)c1,-20%,-1,1%,-7%,u,7%
O=C(Nc1ccc(Oc2ccccc2)cc1)c1ccc(F)c(S(=O)(=O)N2CCN(c3ccccc3F)CC2)c1,-28%,x,-3%,x,9%[59 µM],2%
COc1ccc(/C=N\NC(=O)C2C(=O)NCC2c2ccccc2)cc1O (stereo unspecified),u,-57*,3%,-4%,7%[12.7 µM],u
CCCCc1ccc(-n2c(Cc3cccs3)n[nH]c2=S)cc1,u,-5,u,-13%,1.8µM*,-19%
Cc1ccc(C)c(S(=O)(=O)Nc2ccc(O)c(Sc3ncn[nH]3)c2)c1,-18%[11.4 µM],2,-7%,x,45µM*,11%
COc1cc(C)ccc1OCc1cc(C(=O)N2CCCCCC2)no1,16µM*,7,24%,x,x,29%
